These results are taken from PubChem BioAssay (Tox21).

Where “and” joins values, the source holds several entries; their conditions need not be identical. Identical values can stand only once. Inconclusive results are not listed. Calls of active or inactive are those of the source. Unless noted, the call rests on the fitted dose curve; in most records, active means well fitted curve in the direction sought with a large enough effect in the repeat runs; inconclusive means weak or mixed curves; inactive means no such curve, though single readings can be large; an effect the other way counts as inactive or inconclusive.

Test [1] can be described thus: qHTS assay to identify small molecule antagonists of the estrogen related receptor (ERR) signaling pathway from Tox21 library - cell viability counter screen (AID 1224834). Further: nearly all actives have a fitted effect of over 30% in size. Further: potency means the concentration at half of the fitted maximal effect. Summed up: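 Viability readout (CellTiter-Fluor fluorescence, 30 min at 37 C) multiplexed with the ERR assay; cells treated 17.5 h at 37 C with compounds delivered in DMSO.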
On the technique in general: qHTS replaces the single test concentration by a dilution series.

A short description of test [2]: qHTS assay to identify small molecule agonists of the constitutive androstane receptor (CAR) signaling pathway - cell viability counter screen (AID 1224836). Further: nearly all actives have a fitted effect of over 45% in size. Further: potency means the concentration at half of the fitted maximal effect. Summed up: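 Counter screen multiplexed with the CAR reporter readout: HepG2 cells co-transfected with hCAR and the CYP2B6-2.2kb construct receive a 15-concentration compound series and 0.75 uM PK11195 (final), then CellTiter-Fluor fluorescence is read after 23 h.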

A short description of test [3]: qHTS assay to identify small molecule antagonists of the constitutive androstane receptor (CAR) signaling pathway - cell viability counter screen (AID 1224837). Further: nearly all actives have a fitted effect of over 45% in size. Further: potency means the concentration at half of the fitted maximal effect. Summed up: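 Fluorescence from CellTiter-Fluor served as the viability signal. Human hepatoma HepG2 cells stably bearing hCAR and CYP2B6-2.2kb received compound plus CITCO (50 nM final) for 23 hr.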
Test [4] addresses Nuclear receptor subfamily 1 group I member 3 (Homo sapiens) (UniProt Q14994). As to the kind of experiment: qHTS assay to identify small molecule antagonists of the constitutive androstane receptor (CAR) signaling pathway (AID 1224838).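 Further: HepG2 cells stably expressing hCAR with CYP2B6 luciferase reporter stimulated by CITCO; nearly all actives have a fitted effect of over 40% in size.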 Further: potency means the concentration at half of the fitted maximal effect. Summed up: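 Quantitative HTS in double-stable HepG2-CYP2B6-hCAR cells. After 4 h plating, cells get compound (15 concentrations) and CITCO at 50 nM final, incubate 24 h at 37 C, then ONE-Glo luminescence is read.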

The target is the same in test [5]. Briefly: qHTS assay to identify small molecule agonists of the constitutive androstane receptor (CAR) signaling pathway (AID 1224839). Further: nearly all actives have a fitted effect of over 15% in size. Further: potency means the concentration at half of the fitted maximal effect. Summed up:
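A 15-concentration quantitative screen uses HepG2 cells co-transfected stably with human CAR and CYP2B6-2.2kb reporter. Treatment lasts 24 h with 0.75 uM PK11195 final present; ONE-Glo luminescence is the signal.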

Test [6] can be described thus: qHTS assay to identify small molecule antagonists of the estrogen related receptor signaling pathway with the pleiotropic PPARgamma coactivator (PGC) from Tox21 10K library - cell viability counter screen (AID 1224840; active means well fitted cell-killing curve with a large enough effect in the repeat runs, not every such curve was filed as active; further: nearly all actives have a fitted effect of over 40% in size). Summed up:
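Compounds in DMSO, alongside positive and negative controls, were pinned onto PGC/ERR cells (2,000 per well). Exposure lasted 17.5 hours at 37 C, followed by a 30-minute CellTiter-Fluor incubation and fluorescence reading.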

Test [7] in a line: qHTS assay to identify small molecule antagonists of the estrogen related receptor signaling pathway with the pleiotropic PPARgamma coactivator (PGC) from Tox21 10K library (AID 1224841; call rule not given here; further: actives are mostly falling curves and most rising ones were filed inactive; nearly all actives have a fitted effect of over 50% in size; further: potency means the concentration at half of the fitted maximal effect). Summed up:
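Compound exposure ran 18 hours at 37 C in PGC/ERR cells (2,000/well) that had first rested 6 hours in a 37 C/5% CO2 incubator. Luciferase activity was then detected with One-Glo after a 30-minute room-temperature step.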

The nature of test [8]: qHTS assay to identify small molecule agonists of the estrogen related receptor signaling pathway with the pleiotropic PPARgamma coactivator (PGC) from Tox21 10K library (AID 1224842). Further: nearly all actives have a fitted effect of over 15% in size. Further: potency means the concentration at half of the fitted maximal effect. In outline:
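Luminescence from One-Glo (30 min, room temperature) measured after PGC/ERR cells had 18 h at 37 C with pinned compound (23 nL in DMSO). Cells had been seeded at 2,000 per well and pre-incubated 6 h.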

In test [9] the target is Luciferin 4-monooxygenase (Photinus pyralis) (UniProt P08659). Briefly: qHTS assay to identify small molecule inhibitors of firefly luciferase (AID 1224835). Further: nearly all actives have a fitted effect of over 25% in size. Further: potency means the concentration at half of the fitted maximal effect. Summed up: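 Inhibition of purified Photinus luciferase is measured by luminescence. Substrate levels (D-luciferin, ATP) sit at their KM values. Each compound is tested in a concentration series.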
Luciferin 4-monooxygenase (Photinus pyralis), sequence (P08659 whole entry, looked up): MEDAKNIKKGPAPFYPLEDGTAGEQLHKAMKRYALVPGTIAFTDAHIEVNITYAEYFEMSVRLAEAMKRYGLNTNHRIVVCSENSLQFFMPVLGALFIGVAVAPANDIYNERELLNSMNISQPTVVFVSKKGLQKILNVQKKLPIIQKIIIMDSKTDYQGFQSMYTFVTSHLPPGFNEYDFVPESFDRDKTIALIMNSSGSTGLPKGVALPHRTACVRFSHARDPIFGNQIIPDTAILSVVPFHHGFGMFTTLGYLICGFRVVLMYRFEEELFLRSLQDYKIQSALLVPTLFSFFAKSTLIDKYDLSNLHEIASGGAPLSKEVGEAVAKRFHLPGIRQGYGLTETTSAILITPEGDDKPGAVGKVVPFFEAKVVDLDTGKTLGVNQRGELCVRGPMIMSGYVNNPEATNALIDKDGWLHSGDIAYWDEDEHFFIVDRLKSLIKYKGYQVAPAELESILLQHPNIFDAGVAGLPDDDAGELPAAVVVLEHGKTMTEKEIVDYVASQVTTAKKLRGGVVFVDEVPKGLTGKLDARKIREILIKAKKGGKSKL

Nuclear receptor subfamily 1 group I member 3 (Homo sapiens), sequence (Q14994 whole entry, looked up): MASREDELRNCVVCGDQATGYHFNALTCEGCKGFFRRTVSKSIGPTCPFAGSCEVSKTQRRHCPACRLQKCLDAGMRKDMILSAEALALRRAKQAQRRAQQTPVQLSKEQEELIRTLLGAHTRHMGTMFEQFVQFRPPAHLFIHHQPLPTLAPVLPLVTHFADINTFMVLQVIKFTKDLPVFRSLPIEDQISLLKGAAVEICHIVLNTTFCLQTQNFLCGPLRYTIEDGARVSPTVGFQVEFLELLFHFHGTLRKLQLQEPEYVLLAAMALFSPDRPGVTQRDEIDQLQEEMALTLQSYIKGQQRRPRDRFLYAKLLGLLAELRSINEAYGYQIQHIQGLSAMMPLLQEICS

As for `C=CC(=O)OCCCCO`, the Potency entry in test [1], in test [2], in test [3], in test [4], in test [5] and in [6] was “inactive” each time. Further, the Potency entry in test [7] and in [8] was “inactive” in each case.
Consider `Clc1cc(C(Cl)(Cl)Cl)cnc1Cl`, for which the Potency result in test [1], in test [9], in test [7] and in [8] was “inactive” in each case.
For the compound `CCOP(=S)(Oc1ccc([N+](=O)[O-])cc1)c1ccccc1` (centres undefined), the Potency entry in test [1], in test [2], in test [3], in test [4], in test [6] and in test [7] was “inactive” in each case. In test [8], the Potency entry is “inactive”.
As for `CC(Cl)C(C)Cl` (centres undefined), the Potency result in test [1], in test [2], in test [3], in test [6], in test [7] and in [8] was “inactive” each time.
On to `O=C(O)COc1ccc(Cl)cc1`, for which the Potency result in test [1], in test [2], in test [3], in test [4], in [5] and in [6] was “inactive” each time. Further, the Potency result in test [7] and in test [8] was “inactive” each time.
`O=C(CBr)Nc1ccc(Cl)cc1C(=O)c1ccccc1F`: the Potency result in [1], in test [2], in test [3], in test [4], in test [6] and in [7] was “inactive” throughout. Moreover, the Potency result in test [8] is “inactive”. In [5], the Potency is 26.6 µM (active).
For the compound `O=C(CBr)OCc1ccccc1`, the Potency entry in [1], in test [2], in test [3], in test [4], in [5] and in test [6] was “inactive” each time.
For the compound `ClCc1ccccc1`, the Potency result in [1], in [2], in [3], in [4], in test [5] and in [6] was “inactive” each time.
`CNP(=O)(OC)Oc1ccc(C(C)(C)C)cc1Cl` (centres undefined): the Potency result in test [1], in test [2], in test [3], in [4], in test [6] and in [7] was “inactive” throughout. Also, the Potency entry in test [8] is “inactive”. For the same compound, the Potency in test [5] is 48.6 µM (active).
With `ClC=C(Cl)Cl`, the Potency result in [1], in test [2], in test [3], in [4], in test [5] and in test [6] was “inactive” throughout. The Potency result in test [7] and in test [8] was “inactive” in each case.
With `Nc1nc(N)nc(N)n1`, the Potency result in [9], in test [2], in test [3], in test [4] and in test [5] was “inactive” in each case.
Regarding `CC(C)O.CC(C)O.OCCN(CCO)CCO.OCCN(CCO)CCO.[Ti]`, the Potency result in [1], in test [2], in test [3], in test [4] and in [6] was “inactive” each time.
On to `N#CCc1ccccc1`, for which the Potency result in test [1], in test [2], in test [3], in test [4], in [5] and in [6] was “inactive” in each case.
Turning to `[CH3][Sn]([CH3])([Cl])[Cl]`, the Potency is 62.1 µM (active) in test [1]; 69.7 µM (active) and 43.3 µM (active) in [7]. In addition, the Potency entry in test [2], in test [3], in [4], in test [5], in [6] and in [8] was “inactive” each time.
On to `NCCCNCCCN`, for which the Potency entry in [1], in test [2], in test [3], in [4] and in test [5] was “inactive” each time.
For the compound `CCn1cc[n+](C)c1`, the Potency result in test [9] is “inactive”.
For `CC(=O)NC1CCSC1=O` (centres undefined), the Potency result in test [1], in test [2], in [3], in test [7] and in test [8] was “inactive” each time.
Turning to `CC(C)(OO)c1ccccc1`, the Potency result in test [1], in test [2], in [3], in test [5], in [6] and in [7] was “inactive” in each case. For the same compound, the Potency result in test [8] was “inactive”.
`Cl/C=C\Cl`: the Potency entry in test [1], in test [2], in [3] and in test [6] was “inactive” throughout.
`COCC(C)N(C(=O)CCl)c1c(C)csc1C` (centres undefined): the Potency entry in [1], in test [2], in test [3], in [6] and in test [8] was “inactive” in each case. In test [7], the Potency was 21.7 µM (active).
In the case of `C=CCC1([C@H](C)CCC)C(=O)NC(=O)NC1=O`, the Potency entry in [1], in test [2], in test [3], in test [4], in test [5] and in test [6] was “inactive” each time.
Take `CC(C)N(C(=O)COc1nnc(C(F)(F)F)s1)c1ccc(F)cc1`: the Potency entry in [9], in test [2], in test [3], in [4], in [6] and in [8] was “inactive” in each case. Further, the Potency in test [7] was 38.6 µM (active).
Consider `CN1C[C@H](CNC(=O)OCc2ccccc2)C[C@@H]2c3cccc4c3c(cn4C)C[C@H]21`, for which the Potency entry in test [9], in test [2], in test [3], in test [4], in [5] and in [6] was “inactive” each time.
As for `O=C1CN=C(c2ccccc2)c2cc(Cl)ccc2N1CC1CC1`, the Potency result in test [9], in test [2], in test [3], in [4], in test [6] and in [8] was “inactive” in each case. Besides, in test [7], the Potency is 25.5 µM (active).
For `CCOC(=O)COc1cc(-c2nn(C)c(OC(F)F)c2Cl)c(F)cc1Cl`, the Potency result in test [9], in test [2], in [3], in test [4], in test [5] and in test [6] was “inactive” in each case. Also, the Potency result in test [7] and in test [8] was “inactive” throughout.
Turning to `O=[N+]([O-])c1cc(C(F)(F)F)cc([N+](=O)[O-])c1Cl`, the Potency result in test [9], in [2], in test [4], in test [5], in test [7] and in test [8] was “inactive” throughout.
`NS(=O)(=O)C(F)(F)C(F)(F)C(F)(F)C(F)(F)C(F)(F)C(F)(F)C(F)(F)C(F)(F)F`: the Potency entry in test [9], in test [2], in test [3], in test [4], in test [5] and in [6] was “inactive” each time. Moreover, the Potency entry in [7] was “inactive”.
As to `Cc1ccc(N)cc1C`, the Potency result in test [9], in [2], in test [3], in test [4] and in [7] was “inactive” each time. Also, the Potency was 4.9 µM (active) in [5] and 3.47 µM (active) in [8].
Take `COC(=O)C(C)N(C(=O)Cc1ccccc1)c1c(C)cccc1C` (centres undefined): the Potency entry in test [9], in [2], in test [3], in [4] and in [6] was “inactive” throughout. Also, the Potency in test [5] was 9.69 µM (active).
For the compound `O=C1NCN(c2ccccc2)C12CCN(CCCOc1ccc(F)cc1)CC2`, the Potency result in [9], in test [5], in test [6], in test [7] and in test [8] was “inactive” throughout. For the same compound, the Potency in test [2] is 6.68 µM (active); in test [3], 3.35 µM (active); in [4] it was 9.44 µM (active).
On to `CCCCCCCCCCOC(=O)c1ccccc1C(=O)OCCCCCCCCCC`, for which the Potency entry in test [9], in [2], in [3], in [4], in test [5] and in test [6] was “inactive” throughout. Further, the Potency entry in test [7] and in test [8] was “inactive” in each case.
Take `CCOP(=S)(OCC)SCSCC`: the Potency entry in [9], in test [2], in [3] and in test [6] was “inactive” in each case.
For `C=C(C#N)CCC#N`, the Potency entry in test [9], in test [2], in [3], in test [4], in test [5] and in test [6] was “inactive” each time. In addition, the Potency result in test [7] and in [8] was “inactive” each time.
Turning to `O=C(CBr)c1ccccc1`, the Potency entry in [9], in test [2], in test [3], in test [4] and in [6] was “inactive” in each case.
Take `Brc1ccccc1`: the Potency entry in [9], in test [2], in test [3], in test [4] and in test [5] was “inactive” in each case.
With `CCCCc1c(C)nc(NCC)nc1OS(=O)(=O)N(C)C`, the Potency entry in test [9], in test [2], in test [4] and in [8] was “inactive” in each case. Moreover, the Potency in test [5] was 21.7 µM (active); in test [7], 48.6 µM (active).
For `CC1CC(CC2CCC(N)C(C)C2)CCC1N` (centres undefined), the Potency entry in test [9], in test [2], in [3] and in [5] was “inactive” each time.
In the case of `CC(c1ccc(O)cc1)(c1ccc(O)cc1)c1ccc(O)cc1`, the Potency result in test [9], in test [2], in [3], in test [5] and in [8] was “inactive” each time. Also, the Potency in test [4] was 9.69 µM (active); in test [7] it was 54.5 µM (active).
As to `CC(C)(Cl)[N+](=O)[O-]`, the Potency result in [9], in [2], in [3], in test [4], in test [5] and in [6] was “inactive” in each case. In addition, the Potency entry in test [8] is “inactive”.
As for `II`, the Potency in [9] is 28.3 µM (active). Also, the Potency entry in test [2], in test [3], in test [4], in test [5] and in test [6] was “inactive” throughout.
For `COP(=O)(OC)O/C(=C/Cl)c1cc(Cl)c(Cl)cc1Cl`, the Potency result in test [9], in test [2], in test [3] and in test [8] was “inactive” in each case. Further, in [7], the Potency was 8.13 µM (active).
